# Compound activity as filed in PubChem BioAssay.
# UBC13 polyUb – blocks human UBC13 polyubiquitin chain formation; P61088; TR-FRET; inhibition, % at 20 µM; 0.47% of 330,000 active; in the data active means inhibition above about 45%, passing the limit was not always enough
# Target sequence (P61088 whole entry, looked up): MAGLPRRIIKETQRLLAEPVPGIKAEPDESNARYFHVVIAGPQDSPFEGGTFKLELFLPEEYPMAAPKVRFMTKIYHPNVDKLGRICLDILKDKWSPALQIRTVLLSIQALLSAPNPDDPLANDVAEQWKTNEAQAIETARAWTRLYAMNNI
# UBC9 SUMO inh – SUMOylation inhibition; P63279; HTRF SUMOylation assay, SAE1/SAE2 + UBC9, in vitro; inhibition, % at 35 µM; 0.36% of 290,000 active; in the data active means inhibition above about 50%, passing the limit was not always enough
# Target sequence (P63279 whole entry, looked up): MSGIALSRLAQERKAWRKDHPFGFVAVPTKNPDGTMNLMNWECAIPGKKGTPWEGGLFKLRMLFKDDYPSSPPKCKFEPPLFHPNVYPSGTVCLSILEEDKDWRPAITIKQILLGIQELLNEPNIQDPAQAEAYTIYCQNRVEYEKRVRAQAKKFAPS
# HGIII-sPLA2 inh – Blocks human group III sPLA2 activity; Q9NZ20; QFRET BODIPY PC-A2 liposome hydrolysis, fluorescence; inhibition, % at 12.2 µM; 0.56% of 370,000 active; AID 743126;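 active means inhibition above mean plus 3 SD of compounds lying within the high and low control bounds, cut at about 19% in these data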;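 further: 0% = median of test compound wells and 100% = no enzyme DMSO wells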
# NR3A LBD binder – modulates the human NR3A ligand-binding domain; Tm shift relative to glycine control, % at 25 µM; NR3A LBD differential scanning fluorimetry, Tm shift; 0% = protein alone, 100% = glycine-bound protein; 2.5% of 340,000 active;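 active means melting temperature shift of at least 10% of the positive control shift, at one fixed dose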
# Numbers without * were called inactive; · = no result shown. Compounds with a hit are over-represented: about 3.3% of the library has one in this group of screens.
SMILES,UBC13 polyUb,UBC9 SUMO inh,HGIII-sPLA2 inh,NR3A LBD binder
COC(=O)CN1C(=S)N(c2ccc(F)cc2)C(=O)C1CC(=O)Nc1ccc(F)cc1 (configuration not stated),-4.8,-10.6,-30.5,4.7
NC(CCc1ccccc1)c1csc(Nc2nncc3ccccc23)n1 (configuration not stated),·,·,5.3,·
CN(C)c1ccc(NC(=O)Nc2ccc3snnc3c2)cc1,2.4,-6.3,-16.2,35.9*
COc1cc(CN(C2CC2)S(=O)(=O)c2ccccc2Br)cc(OC)c1,·,·,-2.8,14.0*
COc1cc2c(cc1/C=C/C(=O)O)OC(C)C2 (configuration not stated),13.3,55.2*,-2.4,1.2
O=C(c1ccc(Sc2ccccc2)c([N+](=O)[O-])c1)N1CCOCC1,-3.1,9.7,5.5,16.4*
Cc1ccc(/C=N/NC(=O)c2cccc(S(=O)(=O)Nc3cccc(Cl)c3)c2)o1,-6.9,61.0*,-4.3,6.6
C#CCOCCOCCOCCNc1nc(N2CCN(C(=O)CCCCCCCCCCNC(=O)[C@H](CCCN=C(N)N)n3cc(C[C@@H](C)CC)nn3)CC2)nc(N2CCN(C(=O)CCCCCCCCCCNC(=O)[C@@H]([C@H](C)CC)n3cc(CCCCCN)nn3)CC2)n1,121.8*,·,·,·
Oc1ccc(C[C@H]2CNC(=S)N2CC2CCCN2C[C@H](Cc2ccccc2)N2C[C@H](Cc3ccc(O)cc3)N(CCc3ccccc3)C2=S)cc1 (some centres not stated),·,·,1.8,30.5*
Cc1ccc2[nH]c(C(=O)N/N=C/c3ccccc3C(=O)O)c(-c3ccccc3)c2c1,-6.6,9.6,-23.4,0.0
CC(C)CNC(=O)OCc1cn(Cc2ccc(Cl)cc2)nn1,·,·,7.5,·
COc1ccc(Cn2ccc3ccc(-c4ccc5ccn(Cc6ccccc6)c5c4)cc32)cc1,·,·,11.4,·
COc1ccc(/C=C/C(=O)Nc2ccccc2F)cc1S(=O)(=O)N1CCOCC1,1.2,·,9.8,-3.1
O=C(NCc1ccc(F)c(F)c1)C1CCC(CNS(=O)(=O)c2cccc3cccnc23)CC1 (configuration not stated),·,·,1.2,·
O=c1cc(-c2ccccc2)nc2c(-c3ccccc3)c(C(F)(F)F)[nH]n12,1.5,50.6*,-39.0,7.7
Cc1ccc2c(C)c(C(=O)Nc3ccc(S(N)(=O)=O)cc3)oc2c1C,2.1,29.6,5.7,-0.9
Cc1ccc(NC(=O)NNC(=O)c2cc3ccccc3cc2O)c(C)c1,7.9,11.7,15.8,-1.8
Cc1ccccc1CN1CCCCC(NC(=O)c2ccccc2)C1=O (configuration not stated),·,·,4.4,·
O=C(N/N=C/c1ccc(O)cc1)c1csc2ccccc12,-3.5,-11.2,-6.8,22.9*
COc1cc2cc(CN(Cc3cccs3)C(=S)Nc3cccc(C)c3)c(=O)[nH]c2cc1OC,3.6,-19.1,·,·
COc1cccc(C(=O)Nc2ccc3ccccc3c2)c1,-1.8,9.6,2.5,30.4*
O=c1c2ccccc2nc(COc2ccccc2)n1/N=C/c1c[nH]c2ccccc12,0.5,-3.2,-8.9,25.0*
C[C@@H]1CN([C@@H](C)CO)C(=O)c2cccc(NC(=O)Nc3cccc4ccccc34)c2O[C@H]1CN(C)S(=O)(=O)c1ccc(Cl)cc1,·,·,-27.0,·
CC(=O)c1cccc(NC(=O)c2ccoc2C)c1,3.1,19.9,-5.2,-1.3
CS(=O)(=O)Nc1ccc(C2=NN(C(=O)c3ccco3)C(c3ccccc3)C2)cc1 (configuration not stated),19.3,17.5,-6.1,11.7*
SMILES,UBC13 polyUb,UBC9 SUMO inh,HGIII-sPLA2 inh,NR3A LBD binder
COc1cc(NC(=O)c2ccnc(N)c2)cc(C(=O)Nc2cccc(C(F)(F)F)c2)c1,38.9,9.4,-12.8,13.5*
CCCCCCc1cc2cc(S(=O)(=O)c3ccc(F)c(Cl)c3)c(=O)oc2cc1O,-16.6,-9.4,0.3,33.2*
O=C(Nc1ccccc1N1CCOCC1)c1ccc([N+](=O)[O-])o1,-9.0,8.9,4.8,18.6*
CCNC(=O)OCCN1C(=O)CCC12CCC(c1ccc(Cl)cc1)CC2 (configuration not stated),·,·,10.4,·
C#CCOCCOCCOCCNc1nc(N2CCN(C(=O)[C@H]([C@@H](C)CC)n3cc(CCCCN)nn3)CC2)nc(N2CCN(C(=O)[C@H](CCCCN)n3cc(CC(C)O)nn3)CC2)n1 (some centres not stated),19.7,·,-2.3,-0.8
O=C(COc1ccc(Nc2ccccc2)cc1)Nc1ccncc1,-7.8,·,1.8,5.0
CCCCOP(=O)(c1ccc(N(C)C)cc1)C(Nc1ccccc1)c1ccccc1 (configuration not stated),11.0,-5.4,0.0,13.0*
C[C@@H]1COc2cc(Br)ccc2S(=O)(=O)N1Cc1cn(Cc2ccc(F)cc2)nn1,·,·,2.0,·
O=C(c1ccc(Cl)cc1)N1CCN(c2ccccn2)CC1,·,·,-1.6,·
C[C@H]1[C@@H](OC(=O)Nc2ccccc2F)CC[C@@]23CCCN2C(=O)CCC[C@@H]13,·,·,-4.3,·
COc1ccc(CCN=C(C)c2cc(C)c(C)cc2O)cc1OC,5.2,4.1,0.2,14.8*
CC(C)(C)NC(=S)NNC(=O)[C@H]1C[C@@H]1c1ccccc1,0.8,6.7,11.1,-1.0
O=c1[nH]c(-c2ccccc2)cs1,-2.6,17.2,18.8,11.5*
